What all share (test): log2 fold change, soluble protein after heating vs DMSO (PISA); higher = thermal stabilisation; K562 lysate, 10 uM; active = over 0.2 and 3.5 SD of the protein, either way, in both replicates (recomputed)
Compound in assay [1]: NCC(=O)Nc1ccc(-n2nc(C(F)(F)F)cc2-c2ccc3c(ccc4ccccc43)c2)cc1
In a few lines: (§1)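 Pellets of K562 cells were dounce-homogenised in PBS pH 7.4 with 1 mM MgCl2, and the crude extract was held at 1 mg/mL protein for a 30 min treatment with 10 μM compound. Aliquots were heated for 3 min over 48°C-58°C and pooled before NP-40 was added to 0.5% at 4°C. The supernatant from 21,000xg for 90 min was quantified by TMTpro 16plex LC-MS/MS with channel sums equalised. Values are reported from duplicates as log-two fold change in thermal stability relative to solvent controls.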

Compound in assay [2]: O=C(CCCCCCC(=O)Nc1ccccc1)NO [vorinostat]
In a few lines: as §1

Compound in assay [3]: O=C(O)c1ccc2c(c1)nc(Nc1cccc(Cl)c1)c1ccncc12 [silmitasertib]
A digest of the protocol: as §1

Compound in assay [4]: O=C1NC(=O)C(c2cnc3ccccn23)=C1c1cn2c3c(cc(F)cc13)CN(C(=O)N1CCCCC1)CC2
A digest of the protocol: as §1

Compound in assay [5]: c1cn2cc(-c3ccc4cn[nH]c4c3)nc(Nc3ccc(N4CCOCC4)cc3)c2n1 [entospletinib]
A digest of the protocol: as §1

Of roughly 8,800 targets only a part is listed; those with a hit were picked by preference. About 0.5% of all pairs of compound and target were hits.

These results are taken from the supplement of paper PMC10849652.

UniProt Q9H857, sequence (Q9H857 whole entry, looked up): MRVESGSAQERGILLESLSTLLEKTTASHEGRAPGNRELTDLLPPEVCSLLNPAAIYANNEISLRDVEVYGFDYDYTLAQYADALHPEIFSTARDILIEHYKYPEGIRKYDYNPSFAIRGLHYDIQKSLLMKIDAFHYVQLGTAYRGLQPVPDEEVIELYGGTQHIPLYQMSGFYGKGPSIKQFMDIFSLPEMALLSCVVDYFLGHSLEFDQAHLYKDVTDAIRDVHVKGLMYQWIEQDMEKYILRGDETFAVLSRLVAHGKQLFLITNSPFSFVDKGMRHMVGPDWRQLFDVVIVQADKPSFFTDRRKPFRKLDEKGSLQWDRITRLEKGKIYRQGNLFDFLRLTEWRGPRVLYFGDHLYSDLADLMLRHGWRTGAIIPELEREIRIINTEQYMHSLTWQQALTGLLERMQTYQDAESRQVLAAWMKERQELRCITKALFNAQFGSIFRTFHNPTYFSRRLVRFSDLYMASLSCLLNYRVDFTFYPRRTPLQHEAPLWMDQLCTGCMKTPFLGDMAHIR
UniProt Q15843, sequence (Q15843 whole entry, looked up): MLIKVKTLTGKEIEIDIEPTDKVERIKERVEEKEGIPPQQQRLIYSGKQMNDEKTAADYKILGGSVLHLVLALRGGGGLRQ
UniProt O75376, sequence (O75376 whole entry, looked up): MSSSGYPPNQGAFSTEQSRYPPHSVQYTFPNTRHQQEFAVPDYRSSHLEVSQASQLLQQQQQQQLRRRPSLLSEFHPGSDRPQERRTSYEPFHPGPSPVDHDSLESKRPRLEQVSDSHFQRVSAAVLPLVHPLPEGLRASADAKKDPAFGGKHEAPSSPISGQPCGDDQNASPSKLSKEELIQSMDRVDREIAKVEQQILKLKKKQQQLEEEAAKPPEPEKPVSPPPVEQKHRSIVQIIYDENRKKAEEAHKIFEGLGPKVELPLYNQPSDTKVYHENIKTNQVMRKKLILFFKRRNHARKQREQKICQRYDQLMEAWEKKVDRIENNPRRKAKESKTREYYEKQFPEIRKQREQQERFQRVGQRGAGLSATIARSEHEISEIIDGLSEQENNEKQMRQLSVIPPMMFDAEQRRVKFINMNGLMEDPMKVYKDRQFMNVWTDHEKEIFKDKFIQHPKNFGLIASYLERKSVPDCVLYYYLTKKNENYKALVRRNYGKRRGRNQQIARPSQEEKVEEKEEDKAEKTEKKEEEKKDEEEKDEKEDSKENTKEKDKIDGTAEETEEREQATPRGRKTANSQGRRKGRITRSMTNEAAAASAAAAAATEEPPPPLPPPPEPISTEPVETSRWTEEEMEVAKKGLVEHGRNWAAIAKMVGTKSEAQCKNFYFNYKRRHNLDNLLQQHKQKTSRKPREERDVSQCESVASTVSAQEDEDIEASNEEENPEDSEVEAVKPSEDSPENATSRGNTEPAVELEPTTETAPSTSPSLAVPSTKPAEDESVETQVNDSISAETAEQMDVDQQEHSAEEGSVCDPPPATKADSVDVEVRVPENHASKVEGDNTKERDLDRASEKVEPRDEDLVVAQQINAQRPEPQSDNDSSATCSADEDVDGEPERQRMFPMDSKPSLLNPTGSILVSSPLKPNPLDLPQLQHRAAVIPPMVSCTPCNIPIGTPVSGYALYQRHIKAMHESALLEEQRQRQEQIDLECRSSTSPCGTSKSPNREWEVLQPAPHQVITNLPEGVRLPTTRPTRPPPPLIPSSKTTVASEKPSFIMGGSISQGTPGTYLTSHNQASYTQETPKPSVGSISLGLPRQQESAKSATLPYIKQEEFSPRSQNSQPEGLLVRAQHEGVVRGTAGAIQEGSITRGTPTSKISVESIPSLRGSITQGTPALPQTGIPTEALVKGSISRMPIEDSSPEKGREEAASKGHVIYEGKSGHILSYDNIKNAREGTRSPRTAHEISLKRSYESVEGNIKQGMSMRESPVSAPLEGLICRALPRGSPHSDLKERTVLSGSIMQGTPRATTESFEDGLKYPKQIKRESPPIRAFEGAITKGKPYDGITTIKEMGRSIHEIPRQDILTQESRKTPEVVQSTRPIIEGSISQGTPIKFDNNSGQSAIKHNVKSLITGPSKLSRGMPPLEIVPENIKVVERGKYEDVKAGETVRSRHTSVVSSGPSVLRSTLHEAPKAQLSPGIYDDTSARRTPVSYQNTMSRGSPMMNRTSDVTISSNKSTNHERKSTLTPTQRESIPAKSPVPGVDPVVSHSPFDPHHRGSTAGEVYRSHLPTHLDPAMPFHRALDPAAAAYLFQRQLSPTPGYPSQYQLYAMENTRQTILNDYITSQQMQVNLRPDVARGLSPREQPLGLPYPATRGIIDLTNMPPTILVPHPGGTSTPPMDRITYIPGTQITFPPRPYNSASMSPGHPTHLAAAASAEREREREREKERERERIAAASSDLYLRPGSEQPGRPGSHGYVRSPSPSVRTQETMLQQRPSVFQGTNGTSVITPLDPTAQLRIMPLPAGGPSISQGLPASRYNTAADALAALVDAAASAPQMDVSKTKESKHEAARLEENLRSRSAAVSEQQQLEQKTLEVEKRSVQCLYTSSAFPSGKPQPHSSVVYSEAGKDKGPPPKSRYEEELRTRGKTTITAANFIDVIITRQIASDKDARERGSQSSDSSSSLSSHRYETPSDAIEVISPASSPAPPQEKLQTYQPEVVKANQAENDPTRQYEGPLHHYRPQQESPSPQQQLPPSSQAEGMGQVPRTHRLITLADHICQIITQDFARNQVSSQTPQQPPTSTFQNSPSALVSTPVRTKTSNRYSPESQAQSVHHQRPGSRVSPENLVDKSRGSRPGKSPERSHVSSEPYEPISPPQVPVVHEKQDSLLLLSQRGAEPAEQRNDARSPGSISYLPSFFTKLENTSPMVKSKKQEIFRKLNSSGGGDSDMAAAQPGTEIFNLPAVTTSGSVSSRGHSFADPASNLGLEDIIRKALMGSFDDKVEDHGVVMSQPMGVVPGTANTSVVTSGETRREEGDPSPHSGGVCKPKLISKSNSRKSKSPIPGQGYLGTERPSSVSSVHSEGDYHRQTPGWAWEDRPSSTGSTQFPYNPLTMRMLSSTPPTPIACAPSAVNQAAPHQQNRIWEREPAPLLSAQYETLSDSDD
UniProt O95644, sequence (O95644 whole entry, looked up): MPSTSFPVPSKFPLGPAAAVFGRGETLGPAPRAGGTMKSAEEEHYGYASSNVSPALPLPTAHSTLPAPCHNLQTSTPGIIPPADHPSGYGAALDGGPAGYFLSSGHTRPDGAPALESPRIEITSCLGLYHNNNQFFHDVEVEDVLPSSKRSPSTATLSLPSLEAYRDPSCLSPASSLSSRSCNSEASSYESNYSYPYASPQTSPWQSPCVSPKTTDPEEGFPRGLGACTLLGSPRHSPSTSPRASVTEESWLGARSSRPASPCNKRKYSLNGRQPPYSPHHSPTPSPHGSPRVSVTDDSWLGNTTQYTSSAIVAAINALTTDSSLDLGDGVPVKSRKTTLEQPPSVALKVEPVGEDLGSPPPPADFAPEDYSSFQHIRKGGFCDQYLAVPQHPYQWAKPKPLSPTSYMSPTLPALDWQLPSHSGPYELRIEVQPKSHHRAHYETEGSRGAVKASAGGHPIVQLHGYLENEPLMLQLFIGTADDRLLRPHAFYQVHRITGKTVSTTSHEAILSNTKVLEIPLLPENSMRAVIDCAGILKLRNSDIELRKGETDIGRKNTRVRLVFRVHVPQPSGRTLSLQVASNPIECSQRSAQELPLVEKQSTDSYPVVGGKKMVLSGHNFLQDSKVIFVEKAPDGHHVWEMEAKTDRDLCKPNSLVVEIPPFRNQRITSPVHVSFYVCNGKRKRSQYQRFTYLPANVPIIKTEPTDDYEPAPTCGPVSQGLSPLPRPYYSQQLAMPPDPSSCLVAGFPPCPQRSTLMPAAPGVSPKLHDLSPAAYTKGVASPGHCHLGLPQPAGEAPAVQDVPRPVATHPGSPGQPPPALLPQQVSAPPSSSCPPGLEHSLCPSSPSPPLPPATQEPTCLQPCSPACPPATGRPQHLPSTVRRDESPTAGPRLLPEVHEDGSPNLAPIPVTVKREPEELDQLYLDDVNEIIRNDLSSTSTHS
UniProt Q9Y6R0, sequence (Q9Y6R0 whole entry, looked up): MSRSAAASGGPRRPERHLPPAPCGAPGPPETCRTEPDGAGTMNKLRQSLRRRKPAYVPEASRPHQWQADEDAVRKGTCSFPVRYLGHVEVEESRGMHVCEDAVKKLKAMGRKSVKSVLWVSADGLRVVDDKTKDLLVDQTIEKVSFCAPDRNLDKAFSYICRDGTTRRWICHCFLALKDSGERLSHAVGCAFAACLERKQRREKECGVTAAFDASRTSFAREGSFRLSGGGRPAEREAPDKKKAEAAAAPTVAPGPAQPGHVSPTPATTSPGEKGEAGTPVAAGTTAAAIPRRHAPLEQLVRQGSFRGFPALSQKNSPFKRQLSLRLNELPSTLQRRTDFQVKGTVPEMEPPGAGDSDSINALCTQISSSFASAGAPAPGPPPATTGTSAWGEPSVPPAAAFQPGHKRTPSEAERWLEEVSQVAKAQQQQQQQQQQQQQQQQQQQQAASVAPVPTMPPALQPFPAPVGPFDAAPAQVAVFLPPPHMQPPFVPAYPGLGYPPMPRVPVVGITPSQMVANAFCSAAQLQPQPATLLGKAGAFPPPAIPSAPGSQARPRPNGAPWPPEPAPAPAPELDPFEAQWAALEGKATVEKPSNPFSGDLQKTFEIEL
UniProt Q4G0N4, sequence (Q4G0N4 whole entry, looked up): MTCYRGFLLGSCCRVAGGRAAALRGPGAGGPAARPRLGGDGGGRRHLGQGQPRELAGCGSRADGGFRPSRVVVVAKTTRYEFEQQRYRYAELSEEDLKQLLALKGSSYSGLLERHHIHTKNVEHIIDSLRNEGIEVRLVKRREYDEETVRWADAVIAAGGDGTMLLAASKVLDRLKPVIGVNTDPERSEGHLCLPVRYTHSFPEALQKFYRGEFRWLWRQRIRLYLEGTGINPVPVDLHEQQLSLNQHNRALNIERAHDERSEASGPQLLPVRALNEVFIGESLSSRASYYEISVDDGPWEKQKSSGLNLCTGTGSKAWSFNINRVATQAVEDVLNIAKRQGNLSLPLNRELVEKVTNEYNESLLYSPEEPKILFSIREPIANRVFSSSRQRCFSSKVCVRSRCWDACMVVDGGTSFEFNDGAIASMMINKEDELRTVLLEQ

Take NADK2 (UniProt Q4G0N4): the log2 fold change in assay [1] was -0.002 (inactive); in assay [2], -0.106 (inactive); in assay [3], 0.044 (inactive); in assay [4], 0.003 (inactive); in assay [5] it was -0.001 (inactive).

Consider NOC2L (UniProt Q9Y3T9), for which the log2 fold change is -0.055 (inactive) in assay [1]; -0.126 (inactive) in assay [2]; 0.031 (inactive) in assay [3]; 0.009 (inactive) in assay [4]; 0.028 (inactive) in assay [5].

Consider MRPS12 (UniProt O15235), for which the log2 fold change in assay [1] was -0.005 (inactive); in assay [2], -0.35 (active); in assay [3], -0.011 (inactive); in assay [4], -0.013 (inactive); in assay [5] it was -0.046 (inactive).

NT5DC2 isoform 2 (UniProt Q9H857): the log2 fold change in assay [1] is 0.013 (inactive); in assay [2], -0.272 (active); in assay [3] it was -0.019 (inactive); in assay [4], 0 (inactive); in assay [5], -0.013 (inactive).

Regarding NCOR1 (UniProt O75376), the log2 fold change in assay [1] was 0.021 (inactive); in assay [2], -0.239 (active); in assay [3], -0.035 (inactive); in assay [4], 0.014 (inactive); in assay [5] it was -0.01 (inactive).

As for NUMBL (UniProt Q9Y6R0), the log2 fold change in assay [1] was 0.04 (inactive); in assay [2], -0.237 (inactive); in assay [3], 0.201 (inactive); in assay [4], 0.021 (inactive); in assay [5] it was 0.102 (inactive).

On to NR2C2 isoform 2 (UniProt P49116), for which the log2 fold change in assay [1] was -0.024 (inactive); in assay [2] it was -0.233 (inactive); in assay [3], 0.041 (inactive); in assay [4], 0.008 (inactive); in assay [5], 0.028 (inactive).

Consider NCKAP1L (UniProt P55160), for which the log2 fold change in assay [1] was 0.288 (inactive); in assay [2], -0.444 (active); in assay [3] it was -0.039 (inactive); in assay [4] it was -0.001 (inactive); in assay [5], 0.029 (inactive).

Regarding NSUN7 (UniProt Q8NE18), the log2 fold change in assay [1] was 0.241 (inactive); in assay [2] it was -0.003 (inactive); in assay [3], 0.005 (inactive); in assay [4], -0.108 (inactive); in assay [5], -0.042 (inactive).

Take NFATC1 (UniProt O95644): the log2 fold change in assay [1] was 0.014 (inactive); in assay [2] it was -0.364 (active); in assay [3], 0.07 (inactive); in assay [4], 0.033 (inactive); in assay [5], -0.047 (inactive).

For MTOR (UniProt P42345), the log2 fold change in assay [1] was -0.035 (inactive); in assay [2], -0.305 (active); in assay [3], 0.146 (inactive); in assay [4], -0.013 (inactive); in assay [5], -0.024 (inactive).

For the target NEDD8 (UniProt Q15843), the log2 fold change is -0.033 (inactive) in assay [1]; 0.195 (inactive) in assay [2]; -0.12 (inactive) in assay [3]; 0.038 (inactive) in assay [4]; -0.082 (inactive) in assay [5].
